# Experimental data as given in the supplement of paper PMC9694430.
# Columns and labels:
# Experiment in all cases: thermal shift delta Tm vs DMSO control; higher = stronger stabilization (binding)
# Settings in all cases: 12.5 µM; protein concentration 2 µM
# LOC_OS04G57630-cb004 = system: LOC_OS04G57630-cb004
# In short: (§1)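 Compounds dissolved in DMSO were added to purified rice kinase domain constructs, which had been expressed in E. coli, for differential scanning fluorimetry. Each well held 19.5 μl of 2 μM kinase in 100 mM potassium phosphate pH 7.5, 150 mM NaCl, 10% glycerol and 5 × SYPRO Orange. Fluorescence was followed from 25°C to 95°C at a rate of 0.05°C/s. Shifts in Boltzmann-fitted melting temperature are triplicate means relative to DMSO-only protein.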
# LOC_OS05G07850-cb002 = system: LOC_OS05G07850-cb002
# In short: as §1
# LOC_OS05G16824-cb004 = system: LOC_OS05G16824-cb004
# In short: as §1
# LOC_OS05G28520-cb001 = system: LOC_OS05G28520-cb001
# In short: as §1
# LOC_OS05G30820-cb001 = system: LOC_OS05G30820-cb001
# In short: as §1
# LOC_OS05G43570-cb004 = system: LOC_OS05G43570-cb004
# In short: as §1
# LOC_OS06G16330-cb003 = system: LOC_OS06G16330-cb003
# Chain of LOC_OS06G16330-cb003 (as listed by the source): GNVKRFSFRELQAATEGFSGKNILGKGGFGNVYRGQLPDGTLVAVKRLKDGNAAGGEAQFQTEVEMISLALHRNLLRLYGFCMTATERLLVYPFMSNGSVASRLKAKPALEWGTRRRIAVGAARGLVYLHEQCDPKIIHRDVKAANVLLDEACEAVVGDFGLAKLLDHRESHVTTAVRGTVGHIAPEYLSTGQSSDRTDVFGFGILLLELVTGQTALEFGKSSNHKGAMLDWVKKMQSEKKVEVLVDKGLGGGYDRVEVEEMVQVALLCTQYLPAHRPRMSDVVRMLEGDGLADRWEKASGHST
# In short: as §1
# LOC_OS06G22820-cb001 = system: T1, LOC_OS06G22820-cb001
# T1 sequence (whole entry): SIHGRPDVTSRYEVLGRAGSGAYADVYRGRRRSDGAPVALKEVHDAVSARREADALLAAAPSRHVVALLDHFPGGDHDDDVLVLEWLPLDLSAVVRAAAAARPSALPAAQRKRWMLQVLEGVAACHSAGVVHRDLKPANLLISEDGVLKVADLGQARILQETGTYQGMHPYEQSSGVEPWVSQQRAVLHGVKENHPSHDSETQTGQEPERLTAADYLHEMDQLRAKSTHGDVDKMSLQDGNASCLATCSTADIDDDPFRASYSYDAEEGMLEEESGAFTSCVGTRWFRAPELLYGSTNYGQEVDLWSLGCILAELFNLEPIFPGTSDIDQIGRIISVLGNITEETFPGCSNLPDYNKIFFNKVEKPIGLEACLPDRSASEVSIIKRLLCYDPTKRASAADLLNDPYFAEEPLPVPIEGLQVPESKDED
# In short: as §1
# LOC_OS07G06570-cb004 = system: LOC_OS07G06570-cb004
# In short: as §1
# LOC_OS07G07230-cb001 = system: LOC_OS07G07230-cb001
# In short: as §1
SMILES,thermal shift delta Tm (LOC_OS04G57630-cb004),thermal shift delta Tm (LOC_OS05G07850-cb002),thermal shift delta Tm (LOC_OS05G16824-cb004),thermal shift delta Tm (LOC_OS05G28520-cb001),thermal shift delta Tm (LOC_OS05G30820-cb001),thermal shift delta Tm (LOC_OS05G43570-cb004),thermal shift delta Tm (LOC_OS06G16330-cb003),thermal shift delta Tm (LOC_OS06G22820-cb001),thermal shift delta Tm (LOC_OS07G06570-cb004),thermal shift delta Tm (LOC_OS07G07230-cb001)
Cn1c2ccccc2c2c3c(c4c5ccccc5n(CCC#N)c4c21)CNC3=O,0.32 °C,14.2 °C,7.06 °C,1.51 °C,1.15 °C,1.86 °C,7.19 °C,1.21 °C,-0.17 °C,1.18 °C
OCCn1cc(-c2cnc3nnn(Cc4ccc5ncccc5c4)c3n2)cn1,-0.21 °C,0.33 °C,-2.44 °C,0.66 °C,0.46 °C,0.28 °C,-0.29 °C,0.46 °C,0.2 °C,0.97 °C
CN(C[C@@H]1COCCO1)S(=O)(=O)Nc1ccc2ccc3ncc(-c4cnn(C)c4)cc3c(=O)c2c1,4.12 °C,10.5 °C,7.72 °C,0.77 °C,1.85 °C,0.41 °C,7.23 °C,0.65 °C,1.07 °C,0.63 °C
COc1cc(OC)c(C=C2C(=O)Nc3ccccc32)c(OC)c1,0.1 °C,0.55 °C,-0.46 °C,0.31 °C,0.46 °C,-0.11 °C,-0.29 °C,0.44 °C,1.13 °C,0.96 °C
CN1CCN(c2ccc(-c3ccncc3-c3cc(F)c(O)c(F)c3)cc2)CC1,0.24 °C,3.75 °C,-0.65 °C,0.95 °C,0.41 °C,0.25 °C,1.09 °C,0.54 °C,0.48 °C,0.18 °C
Cc1cnc(Nc2ccc(N3CCN(C)CC3)cc2)nc1Nc1cccc(S(=O)(=O)NC(C)(C)C)c1,2.45 °C,10.4 °C,7.7 °C,1.9 °C,0.89 °C,0.98 °C,5.92 °C,0.43 °C,0.63 °C,-0.42 °C
CCN(CC)CCNC(=O)c1c(C)[nH]c(/C=C2\C(=O)Nc3ccc(F)cc32)c1C [Sunitinib],4.01 °C,8.4 °C,12.1 °C,2.16 °C,0.86 °C,0.55 °C,8.31 °C,0.22 °C,0.72 °C,0.24 °C
Cc1cc(C(=O)NOCCO)c(Nc2ccc(I)cc2F)n(C)c1=O,0.11 °C,0.04 °C,-9.58 °C,-0.17 °C,0.7 °C,0.18 °C,-0.11 °C,0.38 °C,1.15 °C,0.15 °C
COc1cc(OC)cc(N(CCNC(C)C)c2ccc3ncc(-c4cnn(C)c4)nc3c2)c1,0.11 °C,3.45 °C,-0.05 °C,0 °C,0.18 °C,0.08 °C,0.79 °C,0.32 °C,1.94 °C,0.52 °C
CC[C@@H]1C(=O)N(C)c2cnc(Nc3ccc(C(=O)NC4CCN(C)CC4)cc3OC)nc2N1C1CCCC1,-0.45 °C,0.42 °C,1.14 °C,0.12 °C,0.28 °C,0.24 °C,0.39 °C,0.4 °C,0.75 °C,0.09 °C
Cc1cc(C(C)Nc2ccccc2)c2nc(N3CCOCC3)cc(=O)n2c1 (stereo not given),-0.32 °C,0.35 °C,-2.9 °C,0.25 °C,0.38 °C,0.22 °C,0.32 °C,0.59 °C,0.64 °C,0.53 °C
COc1ccc2c(Oc3ccc(NC(=O)c4c(C)n(CC(C)(C)O)n(-c5ccccc5)c4=O)nc3)ccnc2c1,1.04 °C,9.73 °C,-1.1 °C,0.15 °C,0.52 °C,1.07 °C,5.11 °C,0.68 °C,0.62 °C,-0.14 °C
CC(C)Oc1ccc(-c2nn([C@@H](C)c3oc4ccc(F)cc4c(=O)c3-c3cccc(F)c3)c3ncnc(N)c23)cc1F,0.05 °C,-1 °C,-4.89 °C,0.51 °C,0.43 °C,0.51 °C,0.01 °C,0.62 °C,1.08 °C,-0.07 °C
CN1CCN(S(=O)(=O)c2ccc(-c3cnc(N)c(C(=O)Nc4cccnc4)n3)cc2)CC1,0.6 °C,7.93 °C,1.41 °C,0.68 °C,0.46 °C,-0.03 °C,2.59 °C,0.9 °C,1.34 °C,0.52 °C
Nc1cccc(-c2cc3c(Oc4cccc(O)c4)ncnc3[nH]2)c1,1.21 °C,11.1 °C,5.59 °C,0.57 °C,1.14 °C,0.77 °C,4.75 °C,0.88 °C,1.36 °C,-0.21 °C
Cc1ccc(C(=O)Nc2ccc(CN3CCN(C)CC3)c(C(F)(F)F)c2)cc1C#Cc1cnc2[nH]ncc2c1 [GZD824 Dimesylate],6.01 °C,13.9 °C,2.52 °C,0.74 °C,2.1 °C,1.6 °C,5.01 °C,0.3 °C,0.65 °C,1.45 °C
FC(F)c1nc2ccccc2n1-c1nc(N2CCOCC2)nc(N2CCOCC2)n1,0.39 °C,0.04 °C,1.24 °C,0.54 °C,0.54 °C,0.5 °C,0.49 °C,0.93 °C,0.84 °C,0.3 °C
Cc1ccc(Nc2nccc(N(C)c3ccc4c(C)n(C)nc4c3)n2)cc1S(N)(=O)=O,0.96 °C,8.97 °C,4.72 °C,0.97 °C,0.39 °C,1.48 °C,3.83 °C,0.9 °C,1.14 °C,0.54 °C
O=C(Nc1cccc(Nc2ncc(Br)c(NCCc3cnc[nH]3)n2)c1)N1CCCC1,7.51 °C,10.4 °C,13.2 °C,-0.09 °C,6.02 °C,0.65 °C,8.57 °C,0.67 °C,0.48 °C,1.02 °C
